Usually AC50 stands for the concentration at which the activity in the assay is half-maximal.

The record followed here is PubChem BioAssay (EPA / NIEHS).

Records with an inconclusive call do not appear. Active and inactive are the calls of the source. How the source made its calls: active means hit-call score of the fitted dose curve at least 0.9, where 1 is the maximum; inconclusive means response in the unintended direction; inactive means score below 0.9.

A short description of one experiment: ACEA_AR_antagonist_AUC_viability: ACEA Biosciences xCELLigence Real-Time Cell Analysis on Androgen Receptor Antagonism for Viability (AID 2283776).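 Further: 22Rv1 human prostate cancer cells growing on impedance electrode plates; area under impedance growth curve at 80 h after dosing as viability; hits lower the growth signal relative to DMSO meaning cytotoxicity.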 Summed up: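 Viability endpoint from label-free cell-index monitoring: 22Rv1 cultures treated with an eight-point 1:4 dilution series starting at 100 uM final, AUC at 80 h fitted against DMSO.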
`CCCCCCOc1ccc(N)cc1`: the outcome was inactive. Consider `CC(CCC(=O)O)(c1ccc(O)cc1)c1ccc(O)cc1`, for which the AC50 was 1.24 µM (active). Consider `CCCCCC(=O)OCC`, for which the call was inactive.

Take `COC(=O)c1ccccc1C`: the result was inactive. With `CCCCCC[C@@H](O)C/C=C\CCCCCCCC(=O)OCC(O)CO` (stereo partly specified), the result was inactive.

As to `COc1cc(O)c(C(=O)c2ccccc2)cc1S(=O)(=O)O`, the compound was called inactive.

As to `Oc1ccccc1Cc1ccccc1O`, the AC50 was 1.48 µM (active). With `CCOC(=O)c1ccc(C)cc1`, the compound was classed as inactive. On the same count and under the same terms, then `Cc1ccc(C)c(OCCCC(C)(C)C(=O)O)c1`, with “inactive”.

Take `O=C(O)c1ccc2c(c1)C(=O)OC2=O`: the call was inactive. Regarding `CCCCCCCOC(=O)c1ccc(O)cc1`, the compound was called inactive. On the same count and under the same terms, the result for `CCCCCCO` reads “inactive”; that for `CCC1COC(=O)O1` (stereo unspecified), “inactive”.

Another experiment is described as follows: ACEA_ER_AUC_viability: ACEA Biosciences xCELLigence Real-Time Cell Analysis on Estrogen Receptor Agonism for Viability (AID 2283782).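 Further: continuous compound exposure with impedance area under curve over 80 h; hit means loss of impedance signal meaning reduced cell growth or viability.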 The method, boiled down: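 T47D cells preconditioned in phenol red-free RPMI with charcoal-stripped FBS, then dosed with 8-point 1:4 series from 100 uM (up to 0.5% DMSO). Impedance monitored up to ~80 h; area-under-curve loss versus DMSO taken as viability.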
With `CCCCCCOc1ccc(N)cc1`, the AC50 was 86.8 µM (active).

As to `CCCCCC(=O)OCC`, the call was inactive. For the compound `[Cl][Eu]([Cl])[Cl]`, the compound was called inactive. As for `Nc1ccc(O)c([N+](=O)[O-])c1`, the AC50 is 85.7 µM (active). `CCCCCCCCCCCC(=O)OCC`: the compound was called inactive. Take `C=CC(=O)OCC(C)OCC(C)OCC(C)OC(=O)C=C` (stereo unspecified): the AC50 was 21.3 µM (active). Take `COC(=O)c1ccccc1C`: the result was inactive.

On to `CC(C)(CO)C(O)C(=O)NCCCO` (stereo unspecified), for which the call was inactive. Regarding `C=CCCCCCCCCO`, the AC50 was 50 µM (active).

For `CC(c1cc(C(C)(C)C)cc(C(C)(C)C)c1O)c1cc(C(C)(C)C)cc(C(C)(C)C)c1O`, the compound was classed as inactive. As to `CC(Cl)COP(=O)(OCC(C)Cl)OCC(C)Cl` (stereo unspecified), the outcome was inactive. Turning to `CCCCCC[C@@H](O)C/C=C\CCCCCCCC(=O)OCC(O)CO` (stereo partly specified), the result was inactive. Regarding `CC1C(C)(C)C2=C(C(=O)CCC2)C1(C)C` (stereo unspecified), the result was inactive. Take `C=C(C)C(=O)OCC(O)COc1ccc(C(C)(C)c2ccc(OCC(O)COC(=O)C(=C)C)cc2)cc1` (stereo unspecified): the AC50 is 30.3 µM (active).

Consider `CCOC(=O)c1ccc(C)cc1`, for which the call was inactive. In the case of `CC/C=C\CCOC(=O)c1ccccc1O`, the AC50 is 72.7 µM (active). Consider `O=C(O[C@@H]1Cc2c(O)cc(O)cc2O[C@@H]1c1cc(O)c(O)c(O)c1)c1cc(O)c(O)c(O)c1`, for which the concentration at half-maximal activity (AC50) is 61 µM (active). For `Nc1ccc(C(=O)OCCCOC(=O)c2ccc(N)cc2)cc1`, the compound was classed as inactive. Consider `Cn1cccc1`, for which the outcome was inactive.

For `Nc1ncnc2nc[nH]c12`, the result was inactive. On the same count and under the same terms, the result for `CC1(C)CCC[C@]2(C)[C@H]3CC(=O)O[C@]3(C)CC[C@@H]12` reads “inactive”. Consider `O=C(C=Cc1ccccc1)OCCc1ccccc1`, for which the AC50 was 58 µM (active). Regarding `CC1(C)C(=O)N(CO)C(=O)N1CO`, the call was inactive. On to `O=C(O)c1ccc2c(c1)C(=O)OC2=O`, for which the compound was classed as inactive. Consider `CCCCCCCOC(=O)c1ccc(O)cc1`, for which the AC50 is 24.1 µM (active).

As to `CC(=O)CCC1=C(C)CCCC1(C)C`, the AC50 is 81.5 µM (active).

As to `Nc1nc(N)nc(-c2ccccc2)n1`, the compound was called inactive. Still for that read-out and setting: then `Cc1cc(C)c(C=O)c(C)c1`, with “inactive”. Take `COC(Cc1ccccc1)OC`: the AC50 is 67 µM (active). As for `O=C1CCCN1C1CCCCC1`, the compound was called inactive. For `CCCCCCO`, the call was inactive. On the same count and under the same terms, the result for `CCC1COC(=O)O1` (stereo unspecified) reads “inactive”. In the case of `O=S(=O)(O)c1ccc(Nc2nc(Nc3ccc(C=Cc4ccc(Nc5nc(Nc6ccc(S(=O)(=O)O)cc6)nc(N(CCO)CCO)n5)cc4S(=O)(=O)O)c(S(=O)(=O)O)c3)nc(N(CCO)CCO)n2)cc1`, the outcome was inactive.
